The target in experiment [1] is Serine/threonine-protein kinase MRCK alpha (Homo sapiens) (UniProt Q5VT25). The settings on record: at 0.1 µM.
Experiment [2] shares this target. The settings on record: at 1 µM.
Experiment [3] has as its target Serine/threonine-protein kinase MRCK beta (Homo sapiens) (UniProt Q9Y5S2). The settings on record: at 0.1 µM.
For experiment [4] the target is unchanged. The settings on record: at 1 µM.
The target of experiment [5] is Ribosomal protein S6 kinase alpha-5 (Homo sapiens) (UniProt O75582). The settings on record: at 0.1 µM.
The target is the same in experiment [6]. The settings on record: at 1 µM.
The target of experiment [7] is Ribosomal protein S6 kinase alpha-4 (Homo sapiens) (UniProt O75676). The settings on record: at 0.1 µM.
Experiment [8] shares this target. The settings on record: at 1 µM.
Experiment [9] deals with Ribosomal protein S6 kinase beta-1 (Homo sapiens) (UniProt P23443). The settings on record: at 0.1 µM.
For experiment [10] the target is unchanged. The settings on record: at 1 µM.
In experiment [11] the target is T1, 3-phosphoinositide-dependent protein kinase 1 (Homo sapiens) (UniProt O15530).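 Further: values are mean inhibition of PDK1.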
T1 sequence (whole entry): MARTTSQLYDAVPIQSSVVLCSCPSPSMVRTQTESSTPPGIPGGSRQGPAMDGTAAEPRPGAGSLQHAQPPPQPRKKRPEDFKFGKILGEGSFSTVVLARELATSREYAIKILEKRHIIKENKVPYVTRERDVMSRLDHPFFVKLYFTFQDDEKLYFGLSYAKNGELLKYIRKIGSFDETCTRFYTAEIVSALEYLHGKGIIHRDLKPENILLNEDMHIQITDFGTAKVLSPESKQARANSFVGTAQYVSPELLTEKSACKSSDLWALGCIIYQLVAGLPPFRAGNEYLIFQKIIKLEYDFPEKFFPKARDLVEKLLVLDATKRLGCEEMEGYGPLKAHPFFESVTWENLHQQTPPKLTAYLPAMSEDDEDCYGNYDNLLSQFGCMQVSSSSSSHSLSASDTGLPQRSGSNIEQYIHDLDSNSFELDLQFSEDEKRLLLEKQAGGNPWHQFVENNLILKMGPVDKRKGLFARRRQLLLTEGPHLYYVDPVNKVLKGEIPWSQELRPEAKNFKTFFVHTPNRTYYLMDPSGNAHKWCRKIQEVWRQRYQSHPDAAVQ
The settings on record: at 0.1 µM.

Experiment [12] addresses cAMP-dependent protein kinase catalytic subunit alpha (Homo sapiens) (UniProt P17612). The settings on record: at 0.1 µM.
Experiment [13] shares this target. The settings on record: at 1 µM.
The target in experiment [14] is Protein kinase C alpha type (Homo sapiens) (UniProt P17252). The settings on record: at 0.1 µM.
Experiment [15] shares this target. The settings on record: at 1 µM.
For experiment [16], the target named is Protein kinase C beta type (Homo sapiens) (UniProt P05771). The settings on record: at 0.1 µM.
For experiment [17] the target is unchanged. The settings on record: at 1 µM.
The target in experiment [18] is Protein kinase C eta type (Homo sapiens) (UniProt P24723). The settings on record: at 0.1 µM.
Experiment [19] shares this target. The settings on record: at 1 µM.
For experiment [20], the target named is Protein kinase C gamma type (Homo sapiens) (UniProt P05129). The settings on record: at 0.1 µM.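 Further: values are mean percent inhibition of PKC gamma.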

Structures are written as SMILES.

As usually defined, the inhibition is the change of the read-out against control, counted positive when it falls.

Sequence of Protein kinase C eta type (Homo sapiens) (P24723 whole entry): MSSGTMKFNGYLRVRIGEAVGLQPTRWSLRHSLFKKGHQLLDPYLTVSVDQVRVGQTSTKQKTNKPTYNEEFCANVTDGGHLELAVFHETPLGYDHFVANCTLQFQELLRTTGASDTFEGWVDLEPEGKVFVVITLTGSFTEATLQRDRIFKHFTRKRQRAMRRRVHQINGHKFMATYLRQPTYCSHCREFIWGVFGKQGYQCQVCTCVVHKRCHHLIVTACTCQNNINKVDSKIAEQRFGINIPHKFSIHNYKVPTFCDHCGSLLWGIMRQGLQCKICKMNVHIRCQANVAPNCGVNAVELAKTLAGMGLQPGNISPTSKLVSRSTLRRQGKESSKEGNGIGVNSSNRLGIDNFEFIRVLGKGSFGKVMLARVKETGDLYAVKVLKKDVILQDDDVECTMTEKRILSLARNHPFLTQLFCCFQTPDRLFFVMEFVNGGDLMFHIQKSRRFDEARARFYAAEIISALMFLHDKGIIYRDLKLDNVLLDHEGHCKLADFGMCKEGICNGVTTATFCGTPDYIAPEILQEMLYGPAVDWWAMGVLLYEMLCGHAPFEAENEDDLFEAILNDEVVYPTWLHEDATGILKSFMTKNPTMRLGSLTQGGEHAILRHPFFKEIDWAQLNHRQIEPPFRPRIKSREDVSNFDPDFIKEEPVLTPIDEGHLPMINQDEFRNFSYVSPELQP
Sequence of Serine/threonine-protein kinase MRCK beta (Homo sapiens) (Q9Y5S2 whole entry): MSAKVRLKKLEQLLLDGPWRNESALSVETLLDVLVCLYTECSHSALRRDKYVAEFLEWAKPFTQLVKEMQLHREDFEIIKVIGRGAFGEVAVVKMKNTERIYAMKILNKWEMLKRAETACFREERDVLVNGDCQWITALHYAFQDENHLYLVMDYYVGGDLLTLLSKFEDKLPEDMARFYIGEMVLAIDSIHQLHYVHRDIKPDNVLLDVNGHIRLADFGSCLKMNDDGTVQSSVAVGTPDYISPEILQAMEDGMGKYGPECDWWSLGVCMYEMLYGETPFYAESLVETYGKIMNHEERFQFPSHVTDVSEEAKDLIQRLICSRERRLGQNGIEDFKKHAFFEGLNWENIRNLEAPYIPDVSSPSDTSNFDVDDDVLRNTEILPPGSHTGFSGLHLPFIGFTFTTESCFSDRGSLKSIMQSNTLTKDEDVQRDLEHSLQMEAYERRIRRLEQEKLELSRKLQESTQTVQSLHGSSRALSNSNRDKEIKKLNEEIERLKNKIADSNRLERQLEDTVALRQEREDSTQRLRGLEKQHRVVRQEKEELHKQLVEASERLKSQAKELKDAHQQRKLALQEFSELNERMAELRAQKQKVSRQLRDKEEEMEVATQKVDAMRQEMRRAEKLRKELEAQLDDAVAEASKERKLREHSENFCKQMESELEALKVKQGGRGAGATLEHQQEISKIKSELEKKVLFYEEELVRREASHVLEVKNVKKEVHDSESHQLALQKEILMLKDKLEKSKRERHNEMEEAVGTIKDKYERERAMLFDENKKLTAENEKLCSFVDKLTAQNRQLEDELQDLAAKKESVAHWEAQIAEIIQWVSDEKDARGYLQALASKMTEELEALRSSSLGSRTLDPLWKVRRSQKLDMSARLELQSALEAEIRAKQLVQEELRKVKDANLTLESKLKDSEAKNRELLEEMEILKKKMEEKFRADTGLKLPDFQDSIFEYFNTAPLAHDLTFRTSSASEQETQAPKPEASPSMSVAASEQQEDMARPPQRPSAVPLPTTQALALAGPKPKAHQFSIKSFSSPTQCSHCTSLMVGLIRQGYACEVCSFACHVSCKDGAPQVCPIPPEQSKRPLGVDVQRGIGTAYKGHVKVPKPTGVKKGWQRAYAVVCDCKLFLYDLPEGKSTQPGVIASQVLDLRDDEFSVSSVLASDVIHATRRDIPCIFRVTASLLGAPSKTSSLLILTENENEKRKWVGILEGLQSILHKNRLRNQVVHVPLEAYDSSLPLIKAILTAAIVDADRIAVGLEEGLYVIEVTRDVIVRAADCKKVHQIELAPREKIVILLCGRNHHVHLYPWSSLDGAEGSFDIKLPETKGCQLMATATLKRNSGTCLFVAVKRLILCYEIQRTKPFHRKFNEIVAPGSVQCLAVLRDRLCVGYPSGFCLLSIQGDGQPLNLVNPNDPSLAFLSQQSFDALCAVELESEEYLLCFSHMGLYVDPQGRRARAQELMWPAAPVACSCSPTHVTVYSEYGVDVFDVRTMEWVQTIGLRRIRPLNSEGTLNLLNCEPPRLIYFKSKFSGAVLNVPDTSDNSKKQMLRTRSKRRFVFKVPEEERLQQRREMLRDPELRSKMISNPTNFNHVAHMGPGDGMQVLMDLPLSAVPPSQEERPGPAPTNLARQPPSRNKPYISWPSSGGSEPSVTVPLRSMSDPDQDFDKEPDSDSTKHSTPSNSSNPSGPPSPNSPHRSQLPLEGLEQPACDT
Sequence of Protein kinase C beta type (Homo sapiens) (P05771 2-671 limits assumed): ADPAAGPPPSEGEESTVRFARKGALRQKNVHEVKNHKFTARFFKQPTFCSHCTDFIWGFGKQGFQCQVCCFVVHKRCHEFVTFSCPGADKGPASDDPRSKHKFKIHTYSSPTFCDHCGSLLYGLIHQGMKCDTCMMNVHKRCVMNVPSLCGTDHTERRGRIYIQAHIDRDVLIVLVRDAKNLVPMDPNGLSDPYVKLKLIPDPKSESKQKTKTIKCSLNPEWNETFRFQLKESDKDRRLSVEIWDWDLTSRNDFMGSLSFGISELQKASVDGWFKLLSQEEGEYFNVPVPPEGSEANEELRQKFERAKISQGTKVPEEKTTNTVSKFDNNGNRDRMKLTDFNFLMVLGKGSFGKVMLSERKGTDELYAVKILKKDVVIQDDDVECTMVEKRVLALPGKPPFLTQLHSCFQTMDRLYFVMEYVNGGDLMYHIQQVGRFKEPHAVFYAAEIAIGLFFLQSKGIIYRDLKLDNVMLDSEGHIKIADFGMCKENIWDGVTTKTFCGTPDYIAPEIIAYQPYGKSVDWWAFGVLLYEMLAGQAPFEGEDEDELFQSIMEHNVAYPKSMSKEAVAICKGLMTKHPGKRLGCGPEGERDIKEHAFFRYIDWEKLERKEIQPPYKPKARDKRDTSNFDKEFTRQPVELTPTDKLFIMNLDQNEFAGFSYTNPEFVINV
Sequence of Ribosomal protein S6 kinase beta-1 (Homo sapiens) (P23443 whole entry, looked up): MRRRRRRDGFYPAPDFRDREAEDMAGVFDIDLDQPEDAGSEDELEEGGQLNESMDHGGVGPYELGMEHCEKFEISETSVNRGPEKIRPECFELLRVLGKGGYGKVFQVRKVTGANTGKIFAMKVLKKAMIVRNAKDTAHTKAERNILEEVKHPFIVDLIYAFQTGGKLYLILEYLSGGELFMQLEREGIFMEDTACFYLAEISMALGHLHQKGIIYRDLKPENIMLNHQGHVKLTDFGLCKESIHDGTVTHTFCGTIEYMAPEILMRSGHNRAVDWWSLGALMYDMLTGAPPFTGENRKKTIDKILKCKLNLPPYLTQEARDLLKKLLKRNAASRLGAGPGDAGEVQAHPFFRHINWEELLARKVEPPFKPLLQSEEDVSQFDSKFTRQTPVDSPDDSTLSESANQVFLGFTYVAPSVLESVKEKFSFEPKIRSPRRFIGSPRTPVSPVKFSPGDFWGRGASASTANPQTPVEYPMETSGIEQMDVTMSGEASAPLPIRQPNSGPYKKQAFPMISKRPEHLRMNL

With `c1cc(-c2cnn3nc(N4CCOCC4)ccc23)nc(NC2CC2)n1`, the inhibition in [1] was 0.21%; in experiment [2], -0.69%; in experiment [3], 0.92%; in [4], 0.61%; in [5] it was 3.83%; in experiment [6], 3.75%. The inhibition in [7] came out at 0.89%; in experiment [8], 6.24%; in [9], 1.29%; in experiment [10] it was 3.7%; in experiment [11] it was 4.31%; in [12] it was 1.21%. The inhibition is 1.42% in experiment [13]; 1.17% in experiment [14]; 6.27% in [15]; -0.45% in experiment [16]; -0.77% in experiment [17]; 2.39% in experiment [18]. In addition, the inhibition in experiment [19] was determined as 2.99%; in experiment [20] it was 6.1%.

For the compound `CCn1c(-c2nonc2N)nc2ccccc21`, the inhibition in [1] stood at 1.63%; in [2], 10.9%; in [3], 1.39%; in [4], 10.9%; in experiment [5], 23.3%; in experiment [6], 62.5%. Further, the inhibition was found to be 7.88% in [7]; 40.4% in [8]; 22.1% in experiment [9]; 70.5% in experiment [10]; 2.81% in experiment [11]; 3.16% in experiment [12]. The inhibition amounted to 18.5% in experiment [13]; 0.44% in [14]; 5.52% in [15]; 12.7% in experiment [16]; 46.5% in experiment [17]; 20.8% in experiment [18]. Also, the inhibition is 67.6% in [19] and 3.92% in experiment [20].

As for `COc1ccc2c(-c3ccnc(Nc4cccc(OC(F)(F)F)c4)n3)cnn2n1`, the inhibition in [1] is -0.42%; in experiment [2] it was 2.27%; in experiment [3], 0.42%; in experiment [4] it was -0.61%; in [5] it was 4.58%; in experiment [6], 4.54%. The inhibition turned out to be 2.99% in experiment [7]; 7.19% in experiment [8]; 3.11% in experiment [9]; 3.7% in experiment [10]; 1.72% in experiment [11]; 1.61% in [12]. Also, the inhibition in [13] was found to be 3.17%; in experiment [14], 1.34%; in experiment [15], 12.7%; in [16], 0.08%; in experiment [17], 3.07%; in [18], 6.47%. The results for the inhibition in [19] and in experiment [20] were 6.9% and 5.4%, respectively.

Turning to `COc1cc(N2CCN(C(C)C)CC2)ccc1Nc1nc(Nc2ccc(F)cc2C(N)=O)c2cc[nH]c2n1`, the inhibition in experiment [1] turned out to be 9.71%; in experiment [2] it was 20%; in experiment [3], 1.18%; in [4], 16.4%; in experiment [5], 1.85%; in experiment [6], 6.61%. Besides, the inhibition in experiment [7] was 1.8%; in experiment [8], 7.26%; in [9] it was 1.81%; in [10], 5.41%; in experiment [11] it was -1.21%; in [12] it was 7.85%. For the same compound, the inhibition in [13] came out at 7.44%; in experiment [14] it was 0.54%; in [15] it was 6.72%; in experiment [16], 1.83%; in experiment [17] it was 4.58%; in experiment [18], 1.05%. Moreover, the inhibition is 3.09% in experiment [19] and 3.65% in experiment [20].

Take `CCN1CCC(CC(=O)Nc2n[nH]c3nnc(-c4cccc(F)c4F)cc23)CC1`: the inhibition was -3.37% in experiment [1]; 0.57% in [2]; 0.12% in experiment [3]; 0.92% in experiment [4]; 0.93% in experiment [5]; -0.87% in experiment [6]. Further, the inhibition in experiment [7] was determined as 2.22%; in experiment [8], 1.55%; in experiment [9], 0.65%; in experiment [10] it was 0.08%; in experiment [11], 1.89%; in experiment [12] it was 1.6%. The inhibition amounted to 3.23% in experiment [13]; 0.66% in [14]; 1.58% in [15]; 2.14% in experiment [16]; 0.03% in [17]; 1.63% in experiment [18]. In addition, the inhibition in experiment [19] was 3.3%; in [20], 3.44%.

Take `Nc1nc(-c2ccc(F)cc2)c(-c2ccc3ncccc3n2)s1`: the inhibition in [1] is -0.11%; in experiment [2] it was 3.87%; in experiment [3] it was 0.89%; in experiment [4], 0.94%; in experiment [5] it was 3.54%; in [6] it was 3.83%. The inhibition was determined as 3.18% in [7]; 4.49% in experiment [8]; 2.53% in experiment [9]; 2.7% in experiment [10]; 3.99% in experiment [11]; 1.65% in experiment [12]. The inhibition in experiment [13] turned out to be 3.75%; in experiment [14], 1.13%; in experiment [15] it was 2.9%; in [16], 0.21%; in [17], 3.92%; in [18] it was 1.76%. For the same compound, the results for the inhibition in experiment [19] and in experiment [20] were 6.71% and 2.26%, respectively.

Turning to `Fc1ccc(-c2nn3ncccc3c2-c2ccnc(Nc3ccc4c(c3)OCCO4)n2)cc1`, the inhibition in [1] is 1.99%; in experiment [2], 20.4%; in [3], -0.17%; in experiment [4], 1.27%; in experiment [5] it was 2.73%; in experiment [6], 2.22%. The inhibition in experiment [7] came to 0.67%; in [8], 3.9%; in experiment [9] it was 1.73%; in experiment [10], 2.69%; in experiment [11] it was 1.87%; in [12], 2.22%. In addition, the inhibition in experiment [13] was 7.13%; in experiment [14], 1.5%; in [15], 15.3%; in experiment [16], 1.43%; in experiment [17], 13.3%; in experiment [18], 2.26%. For the same compound, the inhibition in experiment [19] is 6.09%; in experiment [20], -1.6%.

The values above are taken from ChEMBL document CHEMBL1961873, “Compounds: GSK PKIS; Assays: Nanosyn kinase panel” (2012).
